Over roughly 33,000 sequences, “e-score” has its median near -0.05; the highest 2% begin near 0.38. Many of the other results were omitted from the sample, so the highest values are more common in it than they were.

The target in the experiment is T1, SIX1-Q177R homeodomain (human, UniProt Q15475 108-198, Q177R).
T1 sequence: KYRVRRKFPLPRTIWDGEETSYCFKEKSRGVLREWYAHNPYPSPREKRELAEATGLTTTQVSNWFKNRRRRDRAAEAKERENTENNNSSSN
As to the kind of experiment: universal protein binding microarray; Universal all-10-mer PBM (8x60K, AMADID 030236), 300 nM GST-tagged protein, Alexa Fluor 488 anti-GST; buffer, salt, pH and temperature not stated (as in Berger); high values mean tight binding. The conditions noted are these: protein: ivt; tags: N-terminal GST; dsDNA, one strand shown. In outline:
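After in vitro transcription/translation, GST-tagged homeodomains were quantified against a recombinant GST standard curve by anti-GST western blot. They were then placed in duplicate at 300 nM final concentration on universal 'all 10-mer' protein binding microarrays of 8×60K format.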
In the case of CACCTTGC, the binding signal stood at 0.258 ± 0.0162 E-score.

Regarding CACCAGTC, the binding signal was 0.2944 ± 0.00254 E-score.

As to CACACGAA, the binding signal stood at 0.217 ± 0.0302 E-score. To GTGTCAGA belongs 0.4533 ± 0.00139 E-score; to GGAGAATA, 0.193 ± 0.0325 E-score; to AACACAGT, 0.158 ± 0.0584 E-score. To CGGTATAC belongs 0.165 ± 0.00282 E-score. Regarding ACCAAGAG, the binding signal was 0.213 ± 0.0142 E-score. Turning to CATAACAC, the binding signal is 0.426 ± 0.00624 E-score.

Consider ATTGATCC, for which the binding signal is 0.187 ± 0.0355 E-score. To GCGACACC belongs 0.487 ± 0.00655 E-score; to CACTGCCG, 0.26 ± 0.0036 E-score. To GGGTCAAA belongs 0.171 ± 0.0267 E-score. To AAGAACAC belongs 0.423 ± 0.0082 E-score; to GAGGGTTA, 0.185 ± 0.00774 E-score; to CCGGGGTA, 0.284 ± 0.00939 E-score. As to CCCTCCCA, the binding signal was determined as 0.176 ± 0.0422 E-score. With CACACCGA, the binding signal came out at 0.405 ± 0.0194 E-score. With ACGACCCC, the binding signal was 0.244 ± 0.0306 E-score. To CCCTCGAC belongs 0.176 ± 0.00448 E-score. To ATGACGCC belongs 0.172 ± 0.00576 E-score. To CGGGTGTC belongs 0.487 ± 0.00672 E-score; to AGACCCCG, 0.281 ± 0.0369 E-score.

CCCCTACC: the binding signal was determined as 0.237 ± 0.0383 E-score. To CAACACTC belongs 0.36 ± 0.00549 E-score.

Turning to GGGATCAA, the binding signal was found to be 0.189 ± 0.0285 E-score. To ACCACGTG belongs 0.194 ± 0.00218 E-score; to ACCCGGCG, 0.235 ± 0.0231 E-score; to GAGGATAC, 0.235 ± 0.0473 E-score. Consider ACGATAGT, for which the binding signal was 0.157 ± 0.0172 E-score. As for CGGGTGGA, the binding signal was 0.173 ± 0.033 E-score. To GTGGGTCA belongs 0.166 ± 0.0309 E-score.

As for CCAAACAC, the binding signal worked out at 0.3825 ± 0.00157 E-score. To CACCTGAA belongs 0.2354 ± 0.0017 E-score; to ACTCGGGC, 0.161 ± 0.036 E-score. To GGACACAA belongs 0.18 ± 0.117 E-score; to ACCGAATG, 0.173 ± 0.0343 E-score.

For the sequence CGAGTGTA, the binding signal came to 0.382 ± 0.0327 E-score. On to GGGAGTTA, for which the binding signal was found to be 0.2077 ± 0.00099 E-score. As for ACACGTCG, the binding signal was 0.323 ± 0.0129 E-score. To CTAGGGTA belongs 0.236 ± 0.0217 E-score; to ACACTATG, 0.328 ± 0.0294 E-score. As for GGCAACAC, the binding signal was 0.4138 ± 0.00188 E-score. In the case of CGGGGGTC, the binding signal was 0.314 ± 0.0405 E-score. To TAATGACA belongs 0.203 ± 0.0464 E-score. Take ACACATAA: the binding signal came to 0.18 ± 0.0275 E-score.

CACCTACC: the binding signal came out at 0.2673 ± 0.000516 E-score. ATGGTGTG: the binding signal came out at 0.405 ± 0.0177 E-score.

Consider ACCACCCC, for which the binding signal was determined as 0.249 ± 0.0234 E-score. To CACGAAGA belongs 0.183 ± 0.0282 E-score. To CGGTGCTC belongs 0.218 ± 0.0427 E-score; to ACATACCC, 0.17 ± 0.00441 E-score. To GTAGTACA belongs 0.277 ± 0.0241 E-score; to CCCTACAC, 0.424 ± 0.00443 E-score; to CACACCAA, 0.38 ± 0.0115 E-score. Turning to CCCCTGCA, the binding signal came to 0.17 ± 0.016 E-score. To CACGTCCC belongs 0.165 ± 0.0267 E-score.

With CCCTCGGA, the binding signal was found to be 0.19 ± 0.012 E-score. To ACAAGTGT belongs 0.344 ± 0.0292 E-score; to AGTGTGCC, 0.159 ± 0.0249 E-score; to TCAATACA, 0.212 ± 0.0334 E-score. To ACAGAGGT belongs 0.156 ± 0.00829 E-score. To ACTATACG belongs 0.178 ± 0.015 E-score; to ACCTGACA, 0.228 ± 0.0625 E-score; to ACACCAGA, 0.472 ± 0.00546 E-score.

GTGTCTGA: the binding signal turned out to be 0.364 ± 0.022 E-score. In the case of CGGTGTCA, the binding signal amounted to 0.4918 ± 0.00175 E-score.

As for CGTTACAC, the binding signal amounted to 0.424 ± 0.0188 E-score. To ATTGACTC belongs 0.162 ± 0.0495 E-score; to ACCGCTAG, 0.171 ± 0.0167 E-score; to CACCGCCA, 0.291 ± 0.0119 E-score. To CCCCTCTA belongs 0.2508 ± 0.000354 E-score; to CCTGCACC, 0.16 ± 0.00461 E-score; to CCCTGTAC, 0.173 ± 0.0309 E-score. To GGAACACA belongs 0.189 ± 0.0298 E-score.

In the case of ATGACACC, the binding signal worked out at 0.4917 ± 0.00156 E-score. To AGTACACC belongs 0.4815 ± 0.00102 E-score; to CACTCATG, 0.244 ± 0.00471 E-score; to CACACTAC, 0.2973 ± 0.00215 E-score.

CGTGATCC: the binding signal stood at 0.195 ± 0.0306 E-score. To ACTGGGTG belongs 0.319 ± 0.0299 E-score; to GTGTCGCA, 0.442 ± 0.0148 E-score; to GATACCAA, 0.263 ± 0.0211 E-score.

Regarding CGTGTGAG, the binding signal was determined as 0.276 ± 0.0289 E-score. Regarding AGGTATAA, the binding signal turned out to be 0.17 ± 0.0346 E-score. Take CAGAGGGG: the binding signal was 0.193 ± 0.0159 E-score. Regarding CCGGATAC, the binding signal came to 0.262 ± 0.00585 E-score. To CACCATGC belongs 0.297 ± 0.00858 E-score; to TATACACA, 0.169 ± 0.034 E-score; to GTGCTCCA, 0.183 ± 0.0244 E-score. To AGAAACGG belongs 0.152 ± 0.0193 E-score. To GTGTTCCA belongs 0.361 ± 0.00459 E-score; to TGACACAA, 0.298 ± 0.0424 E-score. As to ACACATGC, the binding signal is 0.176 ± 0.0202 E-score. Take CCCTAAGA: the binding signal worked out at 0.276 ± 0.0324 E-score. To CGTGTTCA belongs 0.4087 ± 0.0026 E-score.

Consider CCCCCGGG, for which the binding signal was 0.195 ± 0.00105 E-score.

Turning to CCGGATCA, the binding signal worked out at 0.176 ± 0.0156 E-score. TCTACACA: the binding signal came to 0.194 ± 0.0545 E-score.

With GGGTCAAC, the binding signal amounted to 0.223 ± 0.0249 E-score. For ACCTATAC, the binding signal turned out to be 0.2048 ± 0.00123 E-score. To AACACCTT belongs 0.452 ± 0.0164 E-score; to ACAACACC, 0.455 ± 0.00357 E-score; to CCCCGAGC, 0.198 ± 0.0241 E-score.

On to GCACCGAA, for which the binding signal turned out to be 0.156 ± 0.0137 E-score. To AACACTAA belongs 0.336 ± 0.0111 E-score. To CGGATCAG belongs 0.174 ± 0.00822 E-score; to TGTGAACA, 0.327 ± 0.0228 E-score. On to CGACACGA, for which the binding signal was 0.421 ± 0.0189 E-score. To CTTGACAC belongs 0.42915 ± 0.000184 E-score; to ATAGAGTC, 0.202 ± 0.0331 E-score; to ATCCCCAC, 0.211 ± 0.0453 E-score. As for AAAAACAC, the binding signal worked out at 0.368 ± 0.0203 E-score.

For CACGAACA, the binding signal was found to be 0.25 ± 0.0125 E-score. ACTGACAC: the binding signal was 0.4777 ± 0.00257 E-score. To CCGTTGAC belongs 0.16 ± 0.0161 E-score; to AGGGCGTG, 0.169 ± 0.0301 E-score; to GGTGTCGA, 0.4869 ± 0.00312 E-score.

On to AGCACCGG, for which the binding signal was 0.206 ± 0.0351 E-score. To GGGGATCA belongs 0.275 ± 0.0112 E-score; to TGTACCAA, 0.164 ± 0.0254 E-score.

As to CACGGCTG, the binding signal was 0.201 ± 0.0155 E-score.

For the sequence ACCCGGGT, the binding signal was found to be 0.377 ± 0.0131 E-score. To GGCCACAC belongs 0.233 ± 0.0102 E-score; to TAGAGTCA, 0.196 ± 0.0118 E-score. To CCACACTA belongs 0.206 ± 0.00246 E-score; to ATGAACCC, 0.198 ± 0.0247 E-score; to GGGTGACA, 0.302 ± 0.0147 E-score. To ATTCTACA belongs 0.181 ± 0.0191 E-score.

With TAGGTACA, the binding signal amounted to 0.179 ± 0.00841 E-score. To ACGCACCC belongs 0.265 ± 0.0257 E-score; to CCACCCGG, 0.201 ± 0.0191 E-score. To CCCCCTCA belongs 0.223 ± 0.0246 E-score; to TAAGGGTA, 0.163 ± 0.0467 E-score; to ACTACCCC, 0.267 ± 0.00871 E-score.

For GAGACCCC, the binding signal came to 0.225 ± 0.0263 E-score. To CAACACGG belongs 0.38 ± 0.0301 E-score; to ACCACACG, 0.297 ± 0.00738 E-score; to GGGGTTAA, 0.198 ± 0.00273 E-score. In the case of ACTTACCC, the binding signal is 0.186 ± 0.0205 E-score. To CAAGCGTG belongs 0.165 ± 0.0253 E-score; to ATTCACTC, 0.151 ± 0.0349 E-score. To CCCGTGAC belongs 0.155 ± 0.00256 E-score. On to GATGATAC, for which the binding signal was found to be 0.242 ± 0.0302 E-score.

In the case of AAACACCT, the binding signal was 0.419 ± 0.00791 E-score. To GGAGACAC belongs 0.397 ± 0.0125 E-score; to AGGAACAC, 0.394 ± 0.0134 E-score; to GTCAAACA, 0.1886 ± 0.00104 E-score. For the sequence CGTACACG, the binding signal stood at 0.405 ± 0.0112 E-score.

On to CACACAGG, for which the binding signal worked out at 0.182 ± 0.0584 E-score. To CACTAGCA belongs 0.163 ± 0.00431 E-score.

Consider CCGTGTCC, for which the binding signal turned out to be 0.408 ± 0.0236 E-score. To AACACCAA belongs 0.46725 ± 0.00029 E-score; to GTCCACAC, 0.211 ± 0.0298 E-score; to ACCCCTAA, 0.183 ± 0.0117 E-score.

In the case of CGGTGTAA, the binding signal was 0.481 ± 0.0071 E-score. To ACACCAGG belongs 0.472 ± 0.00716 E-score; to GTACAACA, 0.2 ± 0.0164 E-score; to CCCGGTAC, 0.22 ± 0.0152 E-score. To CACGGGCG belongs 0.204 ± 0.0346 E-score; to GTGTGGCA, 0.246 ± 0.0251 E-score; to AGGACACA, 0.224 ± 0.0724 E-score. To CCCGAGTA belongs 0.167 ± 0.00344 E-score.

As to GAGTGCAC, the binding signal is 0.195 ± 0.00266 E-score. To ACTCCACA belongs 0.206 ± 0.00721 E-score; to AACCCGTG, 0.23 ± 0.00447 E-score. To ATAGTATA belongs 0.175 ± 0.0632 E-score; to CATCCGGG, 0.156 ± 0.00322 E-score. To CACTCCAA belongs 0.161 ± 0.0414 E-score; to CTTGTGTC, 0.168 ± 0.0605 E-score; to CACCACGC, 0.2817 ± 0.00156 E-score. In the case of CTGGACAC, the binding signal was found to be 0.406 ± 0.0173 E-score. To CACGACGC belongs 0.151 ± 0.0468 E-score.

These data come from publication PMC10668032, “Altered binding affinity of SIX1-Q177R correlates with enhanced WNT5A and WNT pathway effector expression in Wilms tumor”.
